The text below walks through data of ChEMBL document CHEMBL3433997, “St. Jude Leishmania screening dataset” (2016).

Holding throughout (assay type): functional
The target in assay [1] is Solute carrier family 2, facilitated glucose transporter member 1 (Homo sapiens) (UniProt P11166). The assay is described as follows: ST_JUDE_LEISH: Cytotoxicity at 2uM final concentration against transgenic Leishmania Mexicana promastigotes LmGLUT1 that are glucose transport deficient and complemented with the human glucose transporter GLUT1. Activity is measured by DNA content using SYBR green in vitro.
Chain of Solute carrier family 2, facilitated glucose transporter member 1 (Homo sapiens) (P11166 whole entry): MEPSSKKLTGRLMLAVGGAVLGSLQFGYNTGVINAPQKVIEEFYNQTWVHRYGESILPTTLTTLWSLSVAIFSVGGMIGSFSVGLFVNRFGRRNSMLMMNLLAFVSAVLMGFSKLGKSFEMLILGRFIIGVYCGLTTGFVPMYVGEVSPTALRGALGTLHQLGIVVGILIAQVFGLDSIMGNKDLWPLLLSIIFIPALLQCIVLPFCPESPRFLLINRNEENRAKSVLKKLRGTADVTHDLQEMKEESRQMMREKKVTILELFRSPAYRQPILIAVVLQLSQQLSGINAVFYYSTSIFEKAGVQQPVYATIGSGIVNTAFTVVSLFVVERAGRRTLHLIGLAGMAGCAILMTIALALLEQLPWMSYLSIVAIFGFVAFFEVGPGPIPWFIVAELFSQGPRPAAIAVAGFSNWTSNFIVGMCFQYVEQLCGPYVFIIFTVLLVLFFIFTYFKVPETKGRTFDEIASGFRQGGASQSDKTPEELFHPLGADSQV

Assay [2] has as its target Hexose transporter 1 (Plasmodium falciparum) (UniProt O97467). The assay can be described thus: ST_JUDE_LEISH: Cytotoxicity at 2uM final concentration against transgenic Leishmania Mexicana promastigotes LmPfHT that are glucose transport deficient and complemented with the Plasmodium falciparum hexose transporter. Activity is measured by DNA content using SYBR green in vitro.

Assay [3] has as its target Glucose transporter (Leishmania mexicana) (UniProt O61059). The assay is described as follows: ST_JUDE_LEISH: Cytotoxicity at 2uM final concentration against transgenic Leishmania Mexicana promastigotes LmGT2 that are glucose transport deficient and complemented with the L. Mexicana glucose transporter 2. Activity is measured by DNA content using SYBR green in vitro.

The inhibition is the drop in the measured response relative to a control, in per cent. As to `COc1cc(NC(=O)/C=C/c2cc(F)cc(F)c2F)cc(OCCN2CCC(O)(c3ccccc3)CC2)c1`, the inhibition stood at 3.43% in assay [1], 1.97% in assay [2] and 2.47% in assay [3].
Regarding `CC(C)N1CCC(NC(=O)N2CCCN(c3ncnc4cc(-c5ccc(Cl)cc5)sc34)CC2)CC1`, the results for the inhibition in assay [1], in assay [2] and in assay [3] were -0.49%, 0.6% and -3.09%, respectively.
For `COc1ccc2nc(Nc3nc(-c4ccccn4)cs3)sc2c1`, the figures for the inhibition in assay [1], in assay [2] and in assay [3] were 11.7%, 16% and 5.62%, respectively.
For `CN1CC[C@@H](Oc2cc(NC(=O)Nc3ccccc3Br)ccc2Cl)C1`, in that order: 4.94%, 3.71% and 2.59%.
For `O=C(NCCCCN1CCC(O)(c2ccc3c(c2)OCO3)CC1)c1ccc(NC(=O)c2ccc(Cl)cc2)cc1`, the inhibition in assay [1] was -1.5%; in assay [2] it was 1.45%; in assay [3], -1.6%.
As to `FC(F)(F)c1ccc2[nH]ccc(=NN=Cc3cccc(Cl)c3)c2c1`, the inhibition in assay [1] was 1.05%; in assay [2], -0.16%; in assay [3] it was -3.89%.
Regarding `CN1CCC(Oc2cc(NC(=O)Nc3ccc(-c4ccncc4)c(C(F)(F)F)c3)ccc2Cl)CC1`, the inhibition in assay [1] turned out to be 12.6%; in assay [2], 10.6%; in assay [3] it was 7.11%.
For the molecule `COc1ccc(CCNc2nc(NCCc3cnc[nH]3)nc(NCc3cccc4ccccc34)n2)cc1OC`, the inhibition in assay [1] came out at 7.46%; in assay [2], 10.1%; in assay [3], 4.1%.
On the same counts, the results for `COc1ccc(CNC2CCN(C)CC2)cc1-c1ccc(S(=O)(=O)NC2CCC2)c(F)c1` are 0.83%, 0.39% and 1.91%.
As to `O=C(/C=C/c1ccc(C(F)(F)F)cc1)NCCCCCN1CCCN(C(=O)Nc2ccc(Cl)c(C(F)(F)F)c2)CC1`, the inhibition in assay [1] is -0.16%; in assay [2] it was 0.4%; in assay [3] it was 0.66%.
In the case of `Cc1cc(C(=O)CSc2nc3ccccc3n2-c2ccccc2)c(C)n1C1CCS(=O)(=O)C1` (stereo not drawn), the inhibition in assay [1] was 0.82%; in assay [2], -1.32%; in assay [3] it was 0.44%.
Turning to `COc1cc(C)nc2ccc(NC(=O)c3cc(C(F)(F)F)cc(C(F)(F)F)c3)cc12`, the inhibition amounted to 16.3% in assay [1], 12.8% in assay [2] and 10.1% in assay [3].
Consider `CCc1c(C)nc2nc(Cc3cccc(F)c3)nn2c1N1CCN(c2ccccn2)CC1`, for which the results for the inhibition in assay [1], in assay [2] and in assay [3] were 14.9%, 12% and 9.56%, respectively.
Turning to `O=C(Nc1ccc(OC2CCN(Cc3ccsc3)CC2)c(Cl)c1)c1ccc(F)cc1`, the inhibition in assay [1] was determined as 4.89%; in assay [2] it was 2.78%; in assay [3] it was 2.62%.
In the case of `Fc1cccc(Nc2nc(NCc3ccc4ccsc4c3)nc(Nc3cccc(F)c3)n2)c1`, the figures for the inhibition in assay [1], in assay [2] and in assay [3] were 19.2%, 18% and 10.6%, respectively.
With `COc1cc(-n2cnc3cc(-c4ccc(Cl)cc4)sc3c2=O)ccc1OCCN1CCC(c2cccc(NC(C)=O)c2)CC1`, the inhibition in assay [1] was determined as 6.68%; in assay [2] it was 3.81%; in assay [3] it was 3.05%.
For `Cc1sc2nc(CSc3ccccc3)nc(N3CCN(CC(=O)N4CCCC4)CC3)c2c1C`, the inhibition in assay [1] is 5.03%; in assay [2], 5.88%; in assay [3], 1.41%.
On the same counts, the results for `N=C(N)NN=Cc1ccc2c(ccc3ccccc32)c1` are 7.03%, 8.19% and 3.76%.
In the case of `Fc1ccc2[nH]c(-c3ccc(-c4ccc(CNCc5ccccc5)cc4)cc3)nc2c1`, the inhibition in assay [1] came to 12.6%; in assay [2] it was 8.67%; in assay [3] it was 6.7%.
On the same counts, the results for `COc1ccc2nccc([C@@H](O)CN3CCC(NCc4ccc5c(c4)OCCO5)CC3)c2c1` are 6.76%, 5.93% and 0.41%.
As for `Cc1cc(Br)c(OCCCON2C(=N)N=C(N)NC2(C)C)c(Br)c1`, the inhibition came to 2.66% in assay [1], 4.88% in assay [2] and 1.2% in assay [3].
Take `COc1cc(F)c2ncc(Cl)c([C@@H](O)CN3CCC(NCc4ccc5c(n4)NC(=O)CO5)CC3)c2c1`: the inhibition turned out to be 6.57% in assay [1], 3.3% in assay [2] and 2.71% in assay [3].
For `O=c1cc(NCCCNC2CCOc3c(I)cc(Cl)cc32)[nH]c2ccccc12` (stereo not drawn), the inhibition was 2.44% in assay [1], 4.6% in assay [2] and 1.03% in assay [3].
Turning to `COc1cccc2c1CCN(CCN1CCC(NC(=O)c3ccc(-c4cccc(Cl)c4Cl)cc3)CC1)C2`, the inhibition in assay [1] was found to be 6.67%; in assay [2], 6.1%; in assay [3], 5.27%.
On the same counts, the results for `OCC1CCN(Cc2cccc(-c3ccc(-c4nc5cc(F)ccc5[nH]4)cc3)c2)CC1` are 0%, -0.04% and 0.27%.
In the case of `CC(C)COc1ccc(Cl)cc1Cc1nc(-c2nc3ccc(CN(C)C)cc3[nH]2)co1`, the inhibition in assay [1] turned out to be 4.88%; in assay [2], 4.73%; in assay [3] it was 4.57%.
Turning to `Cc1ccc(/C=C/C(=O)NCCCCCN2CCCN(C(=O)Nc3ccc(Cl)c(Cl)c3)CC2)cc1`, the inhibition in assay [1] was 1.97%; in assay [2] it was 2.34%; in assay [3], 4.4%.
For `COc1ccc(-c2ccc(NC(=O)c3ccc(C#N)cc3)cc2)cc1CN1CCNCC1`, the inhibition worked out at 10.9% in assay [1], 7.81% in assay [2] and 5.48% in assay [3].
For the molecule `CCCNCc1ccc(-c2ccc(CN(C(=O)c3nn(-c4ccccc4)nc3C)C3CCOCC3)cc2)nc1`, the inhibition in assay [1] was -0.49%; in assay [2] it was -0.28%; in assay [3] it was -1.66%.
For `Cc1nc(C)c(-c2ccc(S(=O)(=O)c3ccc(Cl)cc3)cc2)c(O)c1Cl`, the inhibition in assay [1] amounted to 9.02%; in assay [2], 5.86%; in assay [3], 7.16%.
For the molecule `CC(C)CNCc1cccc(-c2cccc(CN(CCCN3CCN(C)CC3)C(=O)/C=C/c3ccccc3)c2)c1`, the inhibition was -1.06% in assay [1], -1.23% in assay [2] and -4.91% in assay [3].
For `CCCCC1=CC2C(=O)C(C(=O)OC)=CN=C2C=C1OCc1ccccc1` (stereo not drawn), the inhibition in assay [1] is -0.41%; in assay [2], -2.57%; in assay [3], -1.77%.
`COc1ccc(NC(=O)CCNc2ccnc(NCCc3ccc(F)cc3)n2)cc1`: the inhibition amounted to 2.48% in assay [1], 2.27% in assay [2] and 1.75% in assay [3].
In the case of `COc1cc2c(cc1S(=O)(=O)c1ccc(NC(=O)c3ccc4ccccc4c3)cc1)CCN(C)CC2`, the inhibition in assay [1] was 1.64%; in assay [2] it was 0.19%; in assay [3], -0.44%.
On the same counts, the results for `CC(=O)Nc1ncc(C(=O)Nc2cccc(-c3ccc(-c4nc5cc(C(F)(F)F)ccc5[nH]4)cc3)c2)s1` are 2.37%, 0.89% and -0.63%.
For `COc1cccc(Nc2c(C(N)=O)cnc3ccc(-c4ccccc4)cc23)c1`, the inhibition is 0.37% in assay [1], 0.94% in assay [2] and 1.58% in assay [3].
